Reference: ChEMBL document CHEMBL3988442, “University of Dundee, Small-Polar-MMV Screening Library” (2021)
For some of these results: Entries with a potency or affinity are not part of this list.

Columns and labels:
Set-up in all cases: scale not given: direction of the effect not stated beside the values
[1] = biological target: Protein translocase subunit SecA (Escherichia coli (strain K12)) (UniProt P10408); assay: Assay to Identify E. coli SecA ATPase Inhibitors; format: functional; conditions: 30 µM
Protein translocase subunit SecA (Escherichia coli (strain K12)), sequence (P10408 whole entry): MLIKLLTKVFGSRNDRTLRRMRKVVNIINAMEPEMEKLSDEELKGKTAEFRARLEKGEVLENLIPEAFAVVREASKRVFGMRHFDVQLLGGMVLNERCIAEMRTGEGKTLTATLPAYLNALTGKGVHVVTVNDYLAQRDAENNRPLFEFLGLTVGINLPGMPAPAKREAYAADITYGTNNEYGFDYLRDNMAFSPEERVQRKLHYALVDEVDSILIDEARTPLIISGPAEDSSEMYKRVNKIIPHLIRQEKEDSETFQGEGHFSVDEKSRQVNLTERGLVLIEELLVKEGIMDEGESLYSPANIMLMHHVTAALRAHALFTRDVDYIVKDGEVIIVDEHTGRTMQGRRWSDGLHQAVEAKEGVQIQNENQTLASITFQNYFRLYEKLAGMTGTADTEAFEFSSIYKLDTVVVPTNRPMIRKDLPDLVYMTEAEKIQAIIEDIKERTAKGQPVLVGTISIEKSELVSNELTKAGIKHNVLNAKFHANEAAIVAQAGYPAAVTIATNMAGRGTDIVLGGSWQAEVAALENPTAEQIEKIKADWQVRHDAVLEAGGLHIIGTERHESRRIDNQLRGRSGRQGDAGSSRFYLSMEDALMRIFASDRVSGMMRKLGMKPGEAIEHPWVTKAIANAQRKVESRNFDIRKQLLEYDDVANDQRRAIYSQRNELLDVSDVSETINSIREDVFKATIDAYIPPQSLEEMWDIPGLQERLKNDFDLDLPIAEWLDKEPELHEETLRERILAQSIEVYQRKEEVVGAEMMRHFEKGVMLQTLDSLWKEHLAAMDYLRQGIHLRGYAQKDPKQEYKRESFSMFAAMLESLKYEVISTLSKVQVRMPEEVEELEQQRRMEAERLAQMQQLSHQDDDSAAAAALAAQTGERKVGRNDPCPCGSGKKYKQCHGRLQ

[2] = biological target: T1, Ubiquitin-activating enzyme e1, putative (Leishmania donovani (strain BPK282A1)) (UniProt E9BSI1); assay: Leishmania donovani Ubiquitin Activating Enzyme (LdE1); format: functional; conditions: 30 µM
T1 sequence (whole entry): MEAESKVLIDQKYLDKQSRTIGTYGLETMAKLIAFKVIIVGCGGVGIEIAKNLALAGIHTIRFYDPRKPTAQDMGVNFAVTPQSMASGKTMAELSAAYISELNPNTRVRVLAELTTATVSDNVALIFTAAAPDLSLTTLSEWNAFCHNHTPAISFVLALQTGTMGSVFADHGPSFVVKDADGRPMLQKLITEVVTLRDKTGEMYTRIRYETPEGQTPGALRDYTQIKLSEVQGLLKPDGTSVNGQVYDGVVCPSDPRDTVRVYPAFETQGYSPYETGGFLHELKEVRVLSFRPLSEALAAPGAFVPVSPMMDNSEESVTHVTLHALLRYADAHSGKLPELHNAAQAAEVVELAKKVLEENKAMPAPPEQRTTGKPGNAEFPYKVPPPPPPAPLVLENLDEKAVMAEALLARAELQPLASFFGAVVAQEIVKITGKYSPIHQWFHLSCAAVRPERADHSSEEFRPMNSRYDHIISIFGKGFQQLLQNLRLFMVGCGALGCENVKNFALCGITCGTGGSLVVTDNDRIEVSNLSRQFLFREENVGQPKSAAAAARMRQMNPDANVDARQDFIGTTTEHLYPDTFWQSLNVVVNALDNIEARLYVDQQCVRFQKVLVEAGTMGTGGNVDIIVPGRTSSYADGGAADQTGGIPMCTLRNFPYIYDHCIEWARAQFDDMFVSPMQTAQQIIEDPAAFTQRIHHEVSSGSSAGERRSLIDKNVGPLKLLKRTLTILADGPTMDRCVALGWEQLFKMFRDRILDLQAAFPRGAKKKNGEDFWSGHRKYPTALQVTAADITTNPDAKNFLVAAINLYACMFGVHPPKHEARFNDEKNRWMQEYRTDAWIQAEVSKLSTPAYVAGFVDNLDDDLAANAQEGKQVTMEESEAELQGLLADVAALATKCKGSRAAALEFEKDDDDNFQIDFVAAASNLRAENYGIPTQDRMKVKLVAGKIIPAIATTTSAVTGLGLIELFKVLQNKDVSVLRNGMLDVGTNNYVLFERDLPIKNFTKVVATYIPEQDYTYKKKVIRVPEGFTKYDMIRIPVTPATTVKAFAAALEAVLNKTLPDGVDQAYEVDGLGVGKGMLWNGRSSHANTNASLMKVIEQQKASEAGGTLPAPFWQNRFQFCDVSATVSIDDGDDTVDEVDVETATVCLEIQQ

[3] = biological target: AMP-activated protein kinase, AMPK (Homo sapiens) (UniProt P54646+O43741+P54619+Q9UGJ0+Q9Y478+Q13131+Q9UGI9); assay: AMP-dependent Kinase enzyme assay. An in vitro enzyme assay that detects ADP turnover that is directly proportional to AMPK activity. This uses naive AMPK that is activated during the assay with MK-8722; format: functional; conditions: 30 µM
[4] = biological target: Sialic acid-binding Ig-like lectin 9 (Homo sapiens) (UniProt Q9Y336); assay: Hs-Siglec9 ALPHAscreen SOP 20170721; conditions: 10 µM
Sialic acid-binding Ig-like lectin 9 (Homo sapiens), sequence (Q9Y336 whole entry): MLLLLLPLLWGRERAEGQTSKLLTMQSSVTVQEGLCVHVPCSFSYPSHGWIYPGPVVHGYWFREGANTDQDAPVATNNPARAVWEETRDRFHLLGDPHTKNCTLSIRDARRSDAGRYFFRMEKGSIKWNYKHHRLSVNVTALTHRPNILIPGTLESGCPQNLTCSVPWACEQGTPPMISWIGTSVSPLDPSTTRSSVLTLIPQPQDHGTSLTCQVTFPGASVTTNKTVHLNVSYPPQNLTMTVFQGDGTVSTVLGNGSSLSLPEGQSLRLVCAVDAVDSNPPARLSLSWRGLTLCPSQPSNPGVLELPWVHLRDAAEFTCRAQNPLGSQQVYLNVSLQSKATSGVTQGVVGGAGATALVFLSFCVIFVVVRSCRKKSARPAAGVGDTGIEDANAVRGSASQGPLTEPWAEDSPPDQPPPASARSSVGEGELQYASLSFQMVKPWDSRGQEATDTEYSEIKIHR

Trypanosoma cruzi = assay: Trypanosoma cruzi phosphomannomutase and mannose-1-phosphate guanylyltransferase assay; format: functional; conditions: 10 µM
[5] = biological target: T2, Arginase-2, mitochondrial (Homo sapiens) (UniProt P78540); assay: in vitro enzyme assay to detect the production of urea directly proportional to the activity of Arginase II; format: functional; conditions: 33.3 µM; note: in the data most compounds retested in dose-response had high values
T2 sequence (whole entry): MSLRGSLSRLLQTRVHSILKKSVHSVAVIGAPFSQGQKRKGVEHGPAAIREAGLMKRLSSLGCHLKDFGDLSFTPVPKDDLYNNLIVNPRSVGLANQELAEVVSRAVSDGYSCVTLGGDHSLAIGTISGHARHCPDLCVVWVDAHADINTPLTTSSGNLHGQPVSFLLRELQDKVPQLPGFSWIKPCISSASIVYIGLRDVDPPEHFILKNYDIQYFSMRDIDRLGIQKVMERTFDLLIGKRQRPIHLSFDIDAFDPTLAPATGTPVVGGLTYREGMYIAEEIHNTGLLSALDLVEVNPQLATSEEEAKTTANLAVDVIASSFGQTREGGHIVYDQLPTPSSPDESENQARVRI

[6] = biological target: T3, Proteasome subunit beta (Trypanosoma cruzi) (UniProt O96673); assay: Trypanosoma cruzi proteasome chymotrypsin-like activity (TcProtChymo) assay.; note: in the data most compounds retested in dose-response had high values; format: functional; conditions: 9.37 µM
T3 sequence (whole entry): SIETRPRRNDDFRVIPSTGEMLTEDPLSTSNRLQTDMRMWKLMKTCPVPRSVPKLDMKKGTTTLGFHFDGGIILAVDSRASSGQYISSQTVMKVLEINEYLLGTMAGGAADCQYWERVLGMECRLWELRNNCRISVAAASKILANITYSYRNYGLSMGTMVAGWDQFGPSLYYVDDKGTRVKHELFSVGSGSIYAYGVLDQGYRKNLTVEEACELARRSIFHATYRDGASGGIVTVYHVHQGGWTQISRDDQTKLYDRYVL

Homo sapiens = organism: Homo sapiens; assay: To identify inhibition of the IFN signalling (Jak-Stat) pathway via expression of an eGFP reporter gene under the control of an IFN-stimulated response element (ISRE) containing MxA promoter.; format: functional; conditions: 30 µM
[7] = biological target: T4, Tyrosyl-tRNA synthetase, putative (Trypanosoma cruzi (strain CL Brener)) (UniProt Q4DSP6); assay: Trypanosoma cruzi tyrosyl tRNA synthetase (TcYRS) _High Tyrosine SOP; format: functional; conditions: 30 µM; note: in the data most compounds retested in dose-response had high values
T4 sequence (whole entry): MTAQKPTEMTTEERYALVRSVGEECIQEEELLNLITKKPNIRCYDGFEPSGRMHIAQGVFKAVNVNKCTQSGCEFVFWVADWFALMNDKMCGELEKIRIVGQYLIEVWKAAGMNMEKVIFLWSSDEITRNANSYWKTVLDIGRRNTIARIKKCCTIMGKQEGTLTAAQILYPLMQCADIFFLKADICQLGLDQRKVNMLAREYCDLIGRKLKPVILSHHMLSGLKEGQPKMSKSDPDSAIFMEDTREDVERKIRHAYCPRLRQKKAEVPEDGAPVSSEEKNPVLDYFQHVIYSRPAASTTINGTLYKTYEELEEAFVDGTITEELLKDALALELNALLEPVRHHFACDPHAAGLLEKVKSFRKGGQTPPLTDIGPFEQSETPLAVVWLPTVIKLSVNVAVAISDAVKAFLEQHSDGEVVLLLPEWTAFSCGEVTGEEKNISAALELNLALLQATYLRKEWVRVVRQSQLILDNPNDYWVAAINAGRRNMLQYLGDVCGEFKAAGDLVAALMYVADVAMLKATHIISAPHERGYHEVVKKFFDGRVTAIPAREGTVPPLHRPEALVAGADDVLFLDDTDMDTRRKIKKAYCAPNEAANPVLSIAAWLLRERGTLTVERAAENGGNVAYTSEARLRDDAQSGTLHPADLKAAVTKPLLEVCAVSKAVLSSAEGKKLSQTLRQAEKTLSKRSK

[8] = biological target: T4, Tyrosyl-tRNA synthetase, putative (Trypanosoma cruzi (strain CL Brener)); assay: Trypanosoma cruzi tyrosyl tRNA synthetase (TcYRS) SOP; format: functional; conditions: 30 µM
[9] = biological target: Chromo domain-containing protein 1 (Saccharomyces cerevisiae (strain ATCC 204508 / S288c) (Baker's yeast)) (UniProt P32657); assay: ScCHD-1 Enzyme Inhibition Assay; format: functional; conditions: 30 µM; note: in the data most compounds retested in dose-response had high values
Chromo domain-containing protein 1 (Saccharomyces cerevisiae (strain ATCC 204508 / S288c) (Baker's yeast)), sequence (P32657 whole entry, the tested form may be a part): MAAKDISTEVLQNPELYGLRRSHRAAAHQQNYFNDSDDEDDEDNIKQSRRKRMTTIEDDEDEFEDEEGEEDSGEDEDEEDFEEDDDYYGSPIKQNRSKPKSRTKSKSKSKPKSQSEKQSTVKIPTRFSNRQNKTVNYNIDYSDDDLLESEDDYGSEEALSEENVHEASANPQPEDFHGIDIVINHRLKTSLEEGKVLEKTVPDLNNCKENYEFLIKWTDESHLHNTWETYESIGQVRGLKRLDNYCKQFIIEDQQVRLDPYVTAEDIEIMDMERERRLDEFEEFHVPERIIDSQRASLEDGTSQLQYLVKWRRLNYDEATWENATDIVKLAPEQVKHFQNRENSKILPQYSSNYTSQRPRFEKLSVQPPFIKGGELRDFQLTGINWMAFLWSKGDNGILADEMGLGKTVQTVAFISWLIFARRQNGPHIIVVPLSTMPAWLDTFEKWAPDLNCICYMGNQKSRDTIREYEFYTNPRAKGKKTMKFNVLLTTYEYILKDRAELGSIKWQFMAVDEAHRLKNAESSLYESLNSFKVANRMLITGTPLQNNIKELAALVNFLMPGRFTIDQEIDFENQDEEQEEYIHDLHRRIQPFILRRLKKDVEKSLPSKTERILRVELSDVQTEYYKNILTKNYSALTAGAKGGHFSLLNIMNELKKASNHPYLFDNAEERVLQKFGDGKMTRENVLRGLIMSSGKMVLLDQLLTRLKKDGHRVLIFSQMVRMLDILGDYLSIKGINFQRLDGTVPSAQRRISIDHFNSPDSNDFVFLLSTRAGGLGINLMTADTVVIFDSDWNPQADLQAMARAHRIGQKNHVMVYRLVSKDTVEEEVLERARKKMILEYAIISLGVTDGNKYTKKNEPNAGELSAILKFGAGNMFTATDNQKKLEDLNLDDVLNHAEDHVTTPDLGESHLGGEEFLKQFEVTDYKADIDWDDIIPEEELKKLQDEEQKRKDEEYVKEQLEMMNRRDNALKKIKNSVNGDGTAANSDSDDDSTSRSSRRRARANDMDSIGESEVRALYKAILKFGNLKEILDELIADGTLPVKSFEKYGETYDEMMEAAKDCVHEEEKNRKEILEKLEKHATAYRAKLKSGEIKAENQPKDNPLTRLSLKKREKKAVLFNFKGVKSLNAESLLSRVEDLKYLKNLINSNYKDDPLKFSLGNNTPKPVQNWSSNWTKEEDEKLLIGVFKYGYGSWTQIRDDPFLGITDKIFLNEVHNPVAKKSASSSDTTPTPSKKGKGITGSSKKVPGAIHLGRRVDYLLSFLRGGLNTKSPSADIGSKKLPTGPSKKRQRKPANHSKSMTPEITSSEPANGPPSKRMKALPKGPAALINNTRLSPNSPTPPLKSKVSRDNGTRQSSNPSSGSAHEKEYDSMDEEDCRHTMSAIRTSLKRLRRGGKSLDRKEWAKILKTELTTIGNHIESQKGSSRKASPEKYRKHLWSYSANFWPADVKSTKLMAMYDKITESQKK

SMILES	Percent Effect [1] [%]	Percent Effect [2] [%]	Percent Effect [3] [%]	Percent Effect [4] [%]	Percent Effect (Trypanosoma cruzi) [%]	Percent Effect [5] [%]	Percent Effect [6] [%]	Percent Effect (Homo sapiens) [%]	Percent Effect [7] [%]	Percent Effect [8] [%]	Percent Effect [9] [%]
O=C(C1CCCc2[nH]ncc21)N1CCCCCC1 (stereo not given)	-3.72	5.41	-4.75	2.71	-2.64	-1.24	11.2	0.454	2.15	6.17	-3.22
O=C(O)CC1CN(Cc2ccccc2)CCO1 (stereo not given)	-6.06	5.41	5.19	-3.59	-5.27	2.08	14.3	6.89	8.91	8.54	-5.29
CCn1cc(CN2CCCN(C(=O)CCCn3cncn3)CC2)cn1	-2.76	0	7.06	6.78	5.43	1.42	5.91	17.2	4.85	14.6	-6.03
COCC(=O)N1CCC(c2noc3nc(C)cc(C(F)(F)F)c23)CC1	-6.46	4.05	9.11	-5.57	-2.37	-7.66	13.9	21.4	-2.15	-1.3	-1.78
COc1c(CNCC(O)c2cccc(F)c2)c(C(C)C)nn1C (stereo not given)	2.75	10.4	-6.14	-13.3	-4.6	-0.21	18.7	5.92	9.52	14.1	-15.9
CCn1cc(CN(C)S(=O)(=O)c2ccc(Cl)cc2)cn1	-0.763	14.7	0.176	-5.16	-1.97	-10	10.3	15	4.23	7.69	-9.85
CCc1noc(C(C)N2CCN(c3ccc(C#N)cn3)CC2)n1 (stereo not given)	-5.24	10.5	4.88	-4.78	-4.58	-1.18	14.9	17.9	4.25	5.2	-5.13
O=C(NCC1CCOC1)c1csc(-c2cccc(Cl)c2)n1 (stereo not given)	-3.12	10.4	3.54	-3.81	-5.24	0.712	8.62	25.1	1.94	14.6	-5.77
Cc1cc(C)n(CC(=O)NC(Cc2ccsc2)c2ccccn2)c(=O)n1 (stereo not given)	-10.3	12.2	-6.03	12.5	8.5	-4.87	9.2	-8.13	5.38	11.7	-22.9
O=C(c1cnc(-c2cccs2)s1)N1CCCC(n2cccn2)C1 (stereo not given)	-4.52	13.5	1.78	1.67	-1.6	-2	3.24	13.5	5.42	11.1	-8.6
O=C(CSCC1CC1)N1CCCC(c2nccn2Cc2ccncc2)C1 (stereo not given)	-2.74	15.3	-12.9	10.9	2.62	2.65	7.37	-2.75	3.16	10.3	-2.97
Cc1nnc2n1CCN(C(=O)c1cc(Cl)c(Cl)n1C)C2	-1.98	5.26	-1.75	6.76	2.63	-1.53	0.501	-1.85	-1.47	7.32	-1.57
CCC(=O)N(C)C1CCN(Cc2ncc(C)c(OC)c2C)CC1	-5.54	18.2	-1.36	-0.124	2.25	2.13	18.9	16.3	5.83	19.5	-7.08
O=C(CCOc1ccccc1)N1CCC(Nc2cccnn2)CC1	-6.73	13.2	-7.1	16.8	2.15	-0.719	5.5	8.93	6.4	18.5	-5.39
COc1cccc(CN(C)C(=O)CN2CC(n3nc(C)cc3C)C2)c1	-0.578	-73.7	0.521	-5.84	1.27	1.18	24.3	23.1	26.6	39	-4.54
Cc1nc(C)c(C(=O)NCCNC(=O)Cc2cccc(F)c2)s1	-3.25	16.2	-2.81	1.34	0.464	0.924	17.8	17.9	9.9	18.3	-4.49
CNC1CCCN(Cc2noc(C3CC3)n2)C1 (stereo not given)	0.64	-5.41	-3.33	-1.4	-0.193	-0.476	1.9	-1.86	1.59	0	0.831
Cc1nc(CN2CCC(N(C)Cc3noc(C(C)C)n3)C2)cs1 (stereo not given)	1.43	-24.7	-8.83	5.3	-5.68	-4.54	19	26	4.3	2.5	-4.7
CC(C)CC1SCC(=O)Nc2c1cnn2-c1ccc(F)cc1 (stereo not given)	-4.89	6.67	1.34	3.64	4.91	-3.35	2.03	1.9	6.35	7.69	-4.25
Cc1cc(F)ccc1CNCCn1cccn1	-2.76	-1.39	-3.57	0.503	5.15	-0.883	8.95	1.75	1.05	2.56	-0.034
